Laboratory results as given in PubChem BioAssay AID1159580 (chemical genetic matrix, 2015).
Screen size: about 5,500 compounds; about 2,000 (36%) were called active. Not shown: some 18% with an inconclusive outcome. Rule as the data show it: active = normalized growth mostly below about 0.91 (no sharp cut-off); inconclusive = no clear call, values can overlap the other calls; inactive = mostly above about 0.92. The list shows a part of the results.

Test: chemical genetic growth profiling, strain panel (AID 1159580);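 also: tested at 20 µM; growth read once vehicle control cultures reached saturation at 30 °C; 1 = growth at the plate median or of vehicle wells; lower values mean less growth of the strain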
Conditions: S. cerevisiae deletion strains, growth OD

Measured: normalized growth

C[C@@H]1O[C@H](C[N+](C)(C)C)C[C@H]1O
inactive: locus YAL013W, strain DEP1, active compounds read low 1.01 | locus YAL040C, strain CLN3, active compounds read low 1 | locus YCL061C, strain MRC1 (second series), active compounds read low 1.01 | locus YDR363W, strain ESC2, active compounds read low 0.993 | locus YER002W, strain NOP16, active compounds read low 1.02 | locus YMR263W, strain SAP30, active compounds read low 1.01 | locus YNL128W, strain TEP1, active compounds read low 1 | locus YNL153C, strain GIM3, active compounds read low 1.02 | locus YNL175C, strain NOP13, active compounds read low 1.01 | locus YNL197C, strain WHI3, active compounds read low 1.01 | locus YNL224C, strain SQS1, active compounds read low 1.01 | locus YOR083W, strain WHI5 (second series), active compounds read low 1.01 | locus YPL241C, strain CIN2, active compounds read low 1.01

CC(C)CCCC1(C)C=Cc2c(O)c3c(c(CCC(C)C)c2O1)OC12C(CC4CC1C(C)(C)OC2(CCC(C)C(=O)O)C4O)C3=O (stereo not drawn)
active: locus YDR137W, strain rgp1, active compounds read low 0.815
inactive: locus YAL021C, strain ccr4, active compounds read low 1 | locus YAL026C, strain drs2, active compounds read low 0.991 | locus YAL030W, strain snc1, active compounds read low 1 | locus YBL061C, strain skt5, active compounds read low 0.996 | locus YBR009C, strain hhf1, active compounds read low 0.992 | locus YBR023C, strain chs3, active compounds read low 0.998 | locus YBR171W, strain sec66, active compounds read low 0.991 | locus YBR231C, strain swc5, active compounds read low 0.997 | locus YBR279W, strain paf1, active compounds read low 0.994 | locus YCL011C, strain gbp2, active compounds read low 0.994 | locus YCL016C, strain dcc1, active compounds read low 0.989 | locus YCL061C, strain MRC1, active compounds read low 0.986 | locus YCL069W, strain vba3, active compounds read low 0.998 | locus YCR088W, strain abp1, active compounds read low 0.997 | locus YDL005C, strain med2, active compounds read low 0.985 | locus YDL040C, strain nat1, active compounds read low 0.995 | locus YDR001C, strain nth1, active compounds read low 0.998 | locus YDR069C, strain doa4, active compounds read low 0.988 | locus YDR159W, strain sac3, active compounds read low 0.991 | locus YDR195W, strain ref2 1.01 | locus YDR297W, strain sur2, active compounds read low 0.998 | locus YDR334W, strain swr1, active compounds read low 0.975 | locus YDR335W, strain msn5, active compounds read low 0.995 | locus YDR392W, strain spt3, active compounds read low 0.925 | locus YEL003W, strain gim4, active compounds read low 0.982 | locus YEL037C, strain rad23, active compounds read low 1.03 | locus YEL061C, strain CIN8 (second series), active compounds read low 0.996 | locus YER015W, strain faa2, active compounds read low 1 | locus YER016W, strain bim1, active compounds read low 0.99 | locus YER111C, strain swi4, active compounds read low 1.02 | locus YER155C, strain BEM2 (second series), active compounds read low 1.01 | locus YFR010W, strain ubp6, active compounds read low 0.986 | locus YGL167C, strain pmr1, active compounds read low 0.988 | locus YGL173C, strain kem1, active compounds read low 0.991 | locus YGL227W, strain vid30, active compounds read low 1.01 | locus YGL240W, strain doc1, active compounds read low 0.979 | locus YGL253W, strain hxk2, active compounds read low 1 | locus YHR013C, strain ard1, active compounds read low 1.02 | locus YHR027C, strain rpn1, active compounds read low 1 | locus YHR030C, strain SLT2, active compounds read low 0.966 | locus YHR079C, strain IRE1, active compounds read low 0.971 | locus YHR142W, strain chs7, active compounds read low 1.01 | locus YJL092W, strain hpr5, active compounds read low 0.988 | locus YJL095W, strain BCK1 (second series), active compounds read low 1 | locus YJL095W, strain BCK1, active compounds read low 0.987 | locus YJL115W, strain asf1, active compounds read low 0.996 | locus YJL129C, strain trk1, active compounds read low 0.958 | locus YJL154C, strain vps35, active compounds read low 0.994 | locus YJL164C, strain tpk1, active compounds read low 0.982 | locus YJL166W, strain qcr8, active compounds read low 0.996 | locus YJL187C, strain SWE1, active compounds read low 0.997 | locus YJR066W, strain TOR1, active compounds read low 0.919 | locus YKL160W, strain elf1, active compounds read low 1 | locus YKR026C, strain gcn3, active compounds read low 1 | locus YKR091W, strain srl3, active compounds read low 0.998 | locus YLL001W, strain dnm1, active compounds read low 1 | locus YLL026W, active compounds read low 0.997 | locus YLL041C, strain sdh2, active compounds read low 0.995 | locus YLR027C, strain aat2, active compounds read low 0.999 | locus YLR113W, strain HOG1, active compounds read low 0.941 | locus YLR221C, strain rsa3, active compounds read low 0.989 | locus YLR258W, strain gsy2, active compounds read low 0.998 | locus YLR262C, strain YPT6 (second series), active compounds read low 0.919 | locus YLR320W, strain mms22, active compounds read low 0.99 | locus YLR342W, strain FKS1, active compounds read low 1 | locus YLR357W, strain rsc2, active compounds read low 1.04 | locus YLR370C, strain arc18, active compounds read low 0.999 | locus YLR384C, strain iki3, active compounds read low 0.992 | locus YML120C, strain ndi1, active compounds read low 0.997 | locus YMR058W, strain fet3, active compounds read low 0.986 | locus YMR125W, strain sto1, active compounds read low 0.991 | locus YMR129W, active compounds read low 0.993 | locus YMR205C, strain PFK2, active compounds read low 0.955 | locus YMR231W, strain pep5, active compounds read low 0.986 | locus YNL071W, strain lat1, active compounds read low 0.969 | locus YNL183C, strain NPR1, active compounds read low 0.92 | locus YNL209W, strain ssb2, active compounds read low 0.99 | locus YNL248C, strain rpa49, active compounds read low 1.01 | locus YNL322C, strain KRE1 (second series), active compounds read low 1.01 | locus YNR049C, strain mso1, active compounds read low 1.01 | locus YOR001W, strain rrp6, active compounds read low 0.983 | locus YOR070C, strain gyp1, active compounds read low 0.995 | locus YOR080W, strain dia2, active compounds read low 1 | locus YOR083W, strain WHI5, active compounds read low 0.99 | locus YOR106W, strain vam3, active compounds read low 0.996 | locus YOR231W, strain MKK1, active compounds read low 0.964 | locus YOR265W, strain rbl2, active compounds read low 1 | locus YOR270C, strain vph1, active compounds read low 0.955 | locus YOR290C, strain snf2, active compounds read low 0.995 | locus YPL051W, strain arl3, active compounds read low 0.98 | locus YPL078C, strain atp4, active compounds read low 1 | locus YPL106C, strain sse1, active compounds read low 1 | locus YPL240C, strain hsp82, active compounds read low 1.01 | locus YPL256C, strain CLN2, active compounds read low 0.985
